Our source for the median seed-adjusted z-score values is PubChem BioAssay AID1347426 (Functional Genomics Laboratory (NCATS/FGL), 2020).

Hit rate of the full screen: of about 31,000 sequences, about 1,400 (4.5%) were called active.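 How the source made its calls: active means median seed-adjusted z-score above 1 or below -1; inactive means the rest.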 The sample as a whole holds a higher share of actives than the screen did.

The experiment is described as follows: Novel Modifiers of Survival Motor Neuron (SMN) Protein: Gene Identification via Genome-wide siRNA Screen. Conditions: HEK293T SMN2-luciferase reporter, siRNA knockdown, 72 h; actives lie on both sides. The text has this: Spinal muscular atrophy (SMA) is the most common neuromuscular autosomal recessive disorder and one of the leading genetic causes of infant death. SMA results from mutations inducing loss of function or deletion in the survival of motor neuron-1 gene (SMN1), leading to deficiency of the survival motor neuron (SMN) protein. Although a second nearly identical gene, SMN2, is retained in humans, its expression primarily produces an aberrantly spliced isoform that is largely unstable and quickly degraded. We performed a genome-wide RNAi screen using a cell-based reporter assay to identify genes and pathways that modulate SMN protein stability. The screen identified over 200 genes that led to the greatest increase or decrease in luciferase expression.
Using HEK293T cells stably expressing a luciferase reporter that combines the promoter and splicing based cassettes in tandem with the major portion of the native SMN2 cDNA with luciferase, we performed a genome-wide RNAi screen to identify modulators of SMN protein levels. Luciferase is expressed when full-length SMN protein is generated with luminescence signal proportional to SMN protein levels. Our luciferase-based reporter assay was used to screen Ambion Silencer Select Human Druggable Genome siRNA library (10418 genes, 3 unique siRNAs per gene) using lipid-based reverse transfection.
Briefly, 1 pmol of each siRNA was spotted to a well of a 384-well plate (Corning, Corning, NY) and 20 microL of serum-free DMEM containing […] of Lipofectamine RNAiMax (Life Technologies, Carlsbad, CA) was then added to each well. Transfected cells were maintained at 37 degrees C in 5% CO2 for 72 hours, 20 microL of ONE-Glo Reagent (Promega) was added to wells for luciferase quantification. Raw luminescence reads were normalized to Ambion(R) Silencer(R) Negative Control #2 siRNA, then log10 transformed. A robust statistical measure of median absolute deviation (MAD) to standardize siRNA activities from each screen. Common Seed Analysis was used to help prioritize clean hits as opposed to those appearing to arise from seed based off-target effects. Candidate modulators were defined as the genes having a MAD score greater than 1.0 or less than -1.0.
In general terms: In a reporter assay the amount or activity of a reporter protein is the signal.
On to CCAUGGAUUUUAUGAGGAATT against ECHDC1, for which the median seed-adjusted z-score is 0.554 (inactive). With GGAGAUAUUUUUGACGGAATT against ZFHX3, the median seed-adjusted z-score is 0.045 (inactive). As for CCCUUGUAGUGAAACGGAATT against CYP4F8, the figure is 0.756 (inactive). Turning to CUACCACGCAGUCAACCUUTT against LTB4R2, the median seed-adjusted z-score was -0.26 (inactive).

Take GAUACGCUAUGAACUCUCATT against RCE1: the median seed-adjusted z-score was -1.19 (active).

As for GUGCCUUGCUAUUCUAAGATT against NEUROD1, the median seed-adjusted z-score is 0 (inactive). Regarding GCACUUUACUAGGUCUAGATT against NANOS1, the median seed-adjusted z-score was 0.369 (inactive). As for GCACAAGACGAACUCAGUATT against UBE2J2, the figure is -0.341 (inactive).

Regarding CUUGGACACUGAAAACGCATT against ITGAM, the median seed-adjusted z-score is -1.56 (active). For the sequence GGAUGAUUAUGCUAAUCUATT against GGPS1, the median seed-adjusted z-score was -0.372 (inactive). GCAAUGCGUUCUUUCUAAATT against SIGLEC11: the median seed-adjusted z-score is -0.395 (inactive). With CAAGCAUGGUCUUUCUACUTT against TUBB2A, the median seed-adjusted z-score is 1.03 (active). Turning to UCAUAUAGGCAAAAUUUAATT against POU3F2, the median seed-adjusted z-score was -0.179 (inactive). Consider ACUUAGUCAUCAUCAAGUATT against GK, for which the median seed-adjusted z-score was -0.474 (inactive).

As to GGAACACGCUGACAGGACATT against FZR1, the median seed-adjusted z-score was 0.729 (inactive).

Consider GCAGAUGUAUAAGAAGGCATT against RRM2, for which the median seed-adjusted z-score was -3.84 (active). On to GGGUUGAAGGUGAUCAUCATT against IMMP2L, for which the median seed-adjusted z-score was 0.919 (inactive). With GGGACAAGUUCGUCAUCUUTT against CRYAA, the median seed-adjusted z-score was -1.03 (active).

Take GGUAAUGCUUUAUUCCAAATT against ZNF677: the median seed-adjusted z-score is -0.441 (inactive). Consider GGUCGAGUUCUACUACAAATT against IPO11, for which the median seed-adjusted z-score is -0.245 (inactive).

Take UCCCAGUUCUGAUACAUAUTT against SAE1: the median seed-adjusted z-score was 0.831 (inactive). In the case of CAUUCAUCUCAAUAAUUGATT against IL5RA, the median seed-adjusted z-score is -0.357 (inactive).

GAAAAAGGGUCACCAGAAATT against TSG101: the median seed-adjusted z-score was 1.48 (active). GGGCAUGUUUCGUACCGUUTT against MYH10: the median seed-adjusted z-score was 0.0877 (inactive). With CCAGGAGCGAUAACAGUAATT against DAZAP1, the median seed-adjusted z-score is 0 (inactive).

CUAUACUCUUCGCUCCUAUTT against SIGMAR1: the median seed-adjusted z-score is -1.4 (active). On to GUGUCUCCAUAGUACGAGATT against ELP3, for which the median seed-adjusted z-score was 0.321 (inactive). For the sequence GGGCUACAAACUGAACAAATT against LOC81691, the median seed-adjusted z-score was -0.285 (inactive).

Take GGAAGGAUCAAACUACAAATT against AATF: the median seed-adjusted z-score was 0.182 (inactive). Turning to GCAAGAUCCGAGAAGAAUATT against TUBB, the median seed-adjusted z-score was -0.307 (inactive). In the case of GCCUGGUACUACUAGCUUUTT against TRPC5, the median seed-adjusted z-score was -1.14 (active). Take CAGUAUCCAUGGUGAUCUATT against ZP2: the median seed-adjusted z-score was 0.0455 (inactive). As for GGACGGAUCUCAAUCGAAATT against CPO, the figure is 0.0875 (inactive).

CUUCGUAUGUUUACAAGAATT against GUCY2C: the median seed-adjusted z-score was -0.0181 (inactive). For the sequence CAGGAUAUCGAAUCCCUAATT against PPFIA2, the median seed-adjusted z-score is 0.176 (inactive).

For GAACUUUAUUGCAAAGUUUTT against CSRP3, the median seed-adjusted z-score is 0.15 (inactive).

CCCUUGAAGGCAAAGAUCATT against OPRK1: the median seed-adjusted z-score was -1.08 (active). Under CAUCAGUCAUAAUGCCUAUTT against MAP1D stands 0.155 (inactive); under CCAUGACUGUCAAUCGUCATT against GFM1, -0.0641 (inactive). For the sequence AGUUUGAUGUUAUCAAUCUTT against PRKAG1, the median seed-adjusted z-score is 0.431 (inactive).

CAACAUUCAUGGACGGGAATT against SLC2A7: the median seed-adjusted z-score is -0.0337 (inactive). Take GGUUGUAACUGCAAGAUCATT against TIMP3: the median seed-adjusted z-score was -1.05 (active). As to GCGGAGCAUUUGCAACAAATT against NR6A1, the median seed-adjusted z-score was -0.287 (inactive). As for GCAAGACAACCAUUCUGUATT against ARF4, the figure is 0.346 (inactive). Consider GGCUAUUAACCGAAGCAAATT against TSPAN31, for which the median seed-adjusted z-score was -1.13 (active). For the sequence CAUUCGCAAAGGUAUCAUUTT against SLC20A2, the median seed-adjusted z-score is -0.0546 (inactive). Regarding GCAACGGUGCUUUCCCAGATT against CASKIN1, the median seed-adjusted z-score is 0.555 (inactive). GCCGUUUGACCAUACAUUATT against SNTB1: the median seed-adjusted z-score was 0.488 (inactive). GAUGUAUUGUUACUACCAATT against SCNN1G: the median seed-adjusted z-score is -0.616 (inactive). As for GACUUUGCAUUUCCUAGUATT against HSPA1A, the figure is -0.833 (inactive).

Consider GGGUACCGAGGAUCGCUUUTT against LAMA5, for which the median seed-adjusted z-score is 0.229 (inactive). For CAAAGGCGAUAACAUCUAUTT against UBE2E1, the median seed-adjusted z-score is 0.888 (inactive). As for GACGACUUCUUGAACAGAATT against ZNF207, the figure is -3.1 (active); as for CACUGAUUUUGGAUGCUCUTT against HES1, -0.262 (inactive); as for AGCUUAUGCAUUUGGCAAATT against APBA3, -0.119 (inactive).

For CACCAGGACCAGUUAAAAATT against MVD, the median seed-adjusted z-score was -0.561 (inactive).

As for CAUCCAGCCCUUAUACAAATT against RBM24, the median seed-adjusted z-score is 0.0471 (inactive). In the case of CUCAAGAACUGUCAAGUAATT against GSK3B, the median seed-adjusted z-score was -0.952 (inactive). For CCCUGACUCUUGGAUAUGATT against MEOX1, the median seed-adjusted z-score was 0.0171 (inactive).

With CGAUGGAGAUCAACGUGAATT against UBE2E2, the median seed-adjusted z-score is -1.77 (active). On to GGAUCCCUAUGUUCGGAAATT against AP2B1, for which the median seed-adjusted z-score was -0.214 (inactive). Under GGAGUGCUAGAAUCUACUATT against HEPH stands -0.293 (inactive); under CAAGUUCUAUCACUCCUUUTT against IRX2, -0.409 (inactive). Under CACUAUGGAGAAACAAUAUTT against ZNF181 stands -0.154 (inactive); under CAGGUGAUGUGAUAUCAUATT against VGLL2, -0.0234 (inactive); under GAACCGACAAAAGUAGAUATT against RARB, 0.409 (inactive). As to UGGUCAACUAGAAUACAUATT against RGPD5, the median seed-adjusted z-score is -0.0931 (inactive).

As to GCACGAGGUUUUCACCUAUTT against SRMS, the median seed-adjusted z-score is -1.58 (active). For the sequence GCAGCAUUAUAGUCGUAUUTT against PRSS7, the median seed-adjusted z-score is 0.0614 (inactive).

Turning to GGUGUCACCCUGUGAAUUUTT against MAP1S, the median seed-adjusted z-score was 0.0941 (inactive). In the case of CAAGAUCCAGGACACCAAATT against MAP4K1, the median seed-adjusted z-score is 0 (inactive). Regarding CAAAAGGACAAAUCAACGATT against DDAH1, the median seed-adjusted z-score was 0.138 (inactive). Take GGCUAAUCGUGAACCGGAATT against DOCK8: the median seed-adjusted z-score is 0.243 (inactive). As to CGAUGGUUGACAAUCCAGATT against NDUFS5, the median seed-adjusted z-score was -1.35 (active). Consider AGACCAUCGCAGAGACAGATT against SLC31A2, for which the median seed-adjusted z-score is 0.401 (inactive). As for CAGCUAUAAUCGUUUAUGATT against RAB22A, the median seed-adjusted z-score was 0.321 (inactive). In the case of GCAUAUAUCAAGAAUUCAATT against CLIC4, the median seed-adjusted z-score is -0.498 (inactive). For GGCCGUAACCUCAACCGUUTT against SNX33, the median seed-adjusted z-score is -0.246 (inactive). Under CGAGUGAAAGAAUCAAUAUTT against OXSR1 stands -0.0682 (inactive). Under CCGCUGUUAUCAUUACCAUTT against KIR2DL5B stands 1.72 (active); under GACGGCCUCUAUUACCUCUTT against LTB, 0.646 (inactive).

GGGUGUAAAAUGCACGUUUTT against CLDN16: the median seed-adjusted z-score is -0.868 (inactive). As for GGCGACAGAUGUGAAAGAATT against LDLR, the figure is -0.142 (inactive). Consider UCAUCAAUGCUACUGGUUATT against TM7SF2, for which the median seed-adjusted z-score was -0.674 (inactive). CCAUUAUUGACUCACCCUATT against CSTF2T: the median seed-adjusted z-score is 0.387 (inactive). GAGCGAGUCUACAAGUGUATT against REST: the median seed-adjusted z-score was 0.416 (inactive). For the sequence GACCAUUCGUACUCCUUGUTT against THAP11, the median seed-adjusted z-score is -1.36 (active).

As to GAUUACUGGUGCGAUGUUATT against L3MBTL4, the median seed-adjusted z-score is -0.189 (inactive). Under CACCUUAACUUCAUCAACATT against SCN4A stands -0.681 (inactive); under AGAGCGACCUCACCACCAATT against RAB1B, 1.55 (active); under GAACUUGACCAUUAUAUCATT against PHKA2, 0.304 (inactive).

In the case of GGUGUUGAGUUUCUGCAAATT against CHMP1A, the median seed-adjusted z-score is 0 (inactive). On to AGAGAGUGGUUUUUCCUCCTT against WWP2, for which the median seed-adjusted z-score was -0.685 (inactive). Take GAAGCGACUGUUUUAGAAATT against EIF4E3: the median seed-adjusted z-score is 0 (inactive). Take CGAUGUUGAAGUUACACCATT against ATP13A4: the median seed-adjusted z-score was -1.09 (active).

For the sequence CUUCAGUACCUUAUCAUUATT against ST6GALNAC5, the median seed-adjusted z-score is -0.0321 (inactive). With GAGCAGUCGCGAGAAGAUUTT against PPP1R12C, the median seed-adjusted z-score is -0.535 (inactive). With GGCACUCAGCGCAAGAAGATT against TIGD5, the median seed-adjusted z-score is 0 (inactive). As for GGAGCAGUAUUGACAACAATT against NUFIP1, the figure is -0.673 (inactive); as for CCAAUACACUAGCAGUUAATT against TCP1, -1.02 (active); as for CCUACAAUGUGGUGCAUAUTT against DYRK4, -0.824 (inactive). CUGUUAUUCUUCAUACCUATT against TAAR8: the median seed-adjusted z-score was 0.0792 (inactive). In the case of CCCAUAUGAUUACCCAUUUTT against MYH2, the median seed-adjusted z-score was -0.73 (inactive).

On to AGAUGAGAACUCUAAGCAATT against CHRM2, for which the median seed-adjusted z-score was 0.053 (inactive). With CAACAACCCUUAUCGUAAATT against POLQ, the median seed-adjusted z-score was 0.203 (inactive).

Regarding CUCCUAUAAGAAAUCAAUATT against FLVCR1, the median seed-adjusted z-score was 0.197 (inactive).

With CAGUGAGGUGAAACAAAUATT against DNAJC8, the median seed-adjusted z-score was -1.62 (active).

For GGAAAUCCUUCAUAUACAATT against ZNF549, the median seed-adjusted z-score was 0.0114 (inactive).
